Assay outcomes from PubChem.
NS1 inh – blocks influenza NS1 protein function | Potency, µM (titrated, usually from 46.1 µM), for the others: top-dose activity, positive = more growth | 270,000 tested, 0.4% active | AID 2326; calls by dose curve; further: potency means the concentration at half of the fitted maximal effect; actives are rising curves; nearly all actives have a fitted effect of over 50% in size
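Recovery from NS1-induced slow growth read by OD600 in budding yeast switched to galactose assay medium (pH 6.0, -URA) at 1:100 dilution. Compound 23 nl per well; the matching strain lacking NS1 serves as control.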
Cruzain noTriton – inhibitors of Trypanosoma cruzi cruzain without detergent; Potency, µM, inactives show max response, negative = inhibition, usual class: inhibitors; P25779; 200,000 tested, 2.3% active; purified cruzain, Z-FR-AMC fluorescence, no detergent;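 further: potency means the concentration at half of the fitted maximal effect; plate controls were enzyme without inhibitor for no effect and buffer without enzyme for full effect; nearly all actives have a fitted effect of over 40% in size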
Target sequence (P25779 123-467 limits assumed): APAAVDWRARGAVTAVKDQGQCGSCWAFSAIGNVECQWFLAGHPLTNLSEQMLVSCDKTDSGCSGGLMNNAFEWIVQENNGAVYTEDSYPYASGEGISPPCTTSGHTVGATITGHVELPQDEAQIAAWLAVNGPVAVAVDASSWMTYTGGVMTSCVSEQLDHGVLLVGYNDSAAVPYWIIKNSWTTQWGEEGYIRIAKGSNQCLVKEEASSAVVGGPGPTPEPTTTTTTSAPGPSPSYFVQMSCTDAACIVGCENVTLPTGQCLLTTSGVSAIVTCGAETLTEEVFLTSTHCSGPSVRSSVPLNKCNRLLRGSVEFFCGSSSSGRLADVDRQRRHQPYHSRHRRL
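Detergent-free condition (0.00005% Triton X-100) in acetate buffer pH 5.5 with DTT. 1.5 nM enzyme and compound were pre-mixed 15 min, then 2 uM Z-FR-AMC substrate added; reaction progress from fluorescence change between first and third reads (60 s).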
Cruzain Triton – blocks cruzain activity in presence of Triton detergent; P25779; purified cruzain, Z-FR-AMC fluorescence, 0.01% Triton; Potency, µM, without a hit: max response, negative = inhibition, most hits filed as inhibitors; 200,000 tested, 0.43% active;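 further: potency means the concentration at half of the fitted maximal effect; plate controls were neutral wells for no effect and buffer without enzyme for full effect; nearly all actives have a fitted effect of over 40% in size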
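Read-out: AMC fluorescence (360 nm excitation, 450 nm emission), four reads over 2 min, first-to-third difference used. Conditions: cruzain 1.5 nM, Z-FR-AMC 2 uM, pH 5.5 acetate, 5 mM DTT, 0.01% Triton X-100.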
Papain inh – counter-screen for cruzain inhibitors: papain inhibition | shares compounds with Cruzain Triton | Potency, µM, without a hit: max response, negative = inhibition, hits mostly inhibitors | purified papain, Z-FR-AMC fluorescence cleavage | 410 tested, 41% active;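 further: potency means the concentration at half of the fitted maximal effect; 0% = no-compound wells and -100% = no-enzyme wells; nearly all actives have a fitted effect of over 35% in size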
NS1 inh valid – validation of influenza NS1 protein function inhibitors. shares compounds with NS1 inh. influenza NS1 function cell assay, 15-point titration. activity change, negative = inhibition, % at 32.9 µM. 1,400 tested, under 10 active. AID 492980; calls by dose curve; further: 0% is about no effect
Numbers without * were called inactive; ? = inconclusive; nt = not tested or not shown; [ ] = remark or other dose. This excerpt belongs to a sample that is enriched for hits. Unless noted, the call rests on the fitted dose curve; in most records, active means well fitted curve in the direction sought with a large enough effect; inconclusive means small, poorly fitted or top-dose-only effect, or another doubt; inactive means no such curve, though single readings can be large; an effect the other way counts as inactive or inconclusive.

SMILES	NS1 inh	Cruzain noTriton	Cruzain Triton	others
CCOCCCNC(=O)c1cnc2sc(N3CCCCC3)nn2c1=O	nt	-6.7%	-7.2%
COc1ccc(Nc2nnc(SCC(=O)c3cc(C)n(CC4CCCO4)c3C)s2)cc1 (configuration not stated)	?	-14.4%	-2.2%	NS1 inh valid=3.0
COc1cccc(-n2c(-c3cccc(F)c3)nc3c(cnn3-c3ccc(C)cc3)c2=O)c1	nt	-8.4%	-8.1%
N#Cc1nc(N(c2ccccc2)c2ccccc2)nc(-n2cccc2)n1	nt	nt	nt	Papain inh=10µM*
O=C(Nc1nc(-c2ccc(S(=O)(=O)N3CCCCCC3)cc2)cs1)c1cccs1	9.3%	3.16µM*	-5.2%	Papain inh=1.6%
CCn1nnc2cc(C(=O)Nc3ccc(C)cc3Br)ccc21	nt	-3.4%	3.6%
CCc1ccc(N=C2NC(=O)/C(=C/c3ccc(OCC(=O)O)c(OC)c3)S2)cc1	11.2µM*	nt	nt	NS1 inh valid=46.2
CCOc1ccc(-c2csc(NC(=O)c3ccc(S(=O)(=O)N4CCc5ccccc5C4)cc3)n2)cc1	1.0%	3.98µM*	-1.2%	Papain inh=11.2%
COc1ccc(-c2ccc([C@H]3[C@H]4C=CC[C@@H](C)[C@@H]4C(=O)N3Cc3ccccc3)c(F)c2)cc1C	?	nt	nt	NS1 inh valid=-5.6
COC(=O)c1ccc(C(NC(=O)OCc2ccccc2)/C(F)=C/[C@@H](C)C(=O)NCc2cc(F)cc(F)c2)cc1 (some centres not stated)	nt	-2.8%	-1.4%
O=C(NN=C1CCCC1)c1ccccc1[N+](=O)[O-]	?	nt	nt	NS1 inh valid=10.5
Cc1cccc(C)c1NC(=O)Cn1c(=O)n(CCC(=O)NCc2ccc3c(c2)OCO3)c(=O)c2sccc21	nt	-14.9%	-3.3%
COc1ccc(-n2c(SCC(=O)Nc3ccc4c(c3)OCO4)nc3ccccc3c2=O)cc1	22.4µM*	?	1.1%	NS1 inh valid=17.6
O=S(=O)(NCc1nc2cccnc2n1Cc1ccc(F)cc1)c1ccc2c(c1)CCCC2	nt	-6.0%	-1.0%
CCn1c(=O)cc(OCC(=O)NCc2ccccc2Cl)c2ccccc21	nt	-5.5%	-15.8%
Cc1ccc(Cn2c(CNC(=O)c3ccccc3Br)nc3cccnc32)cc1	nt	-4.1%	-12.2%
CCS(=O)(=O)c1ncc(Cl)c(C(=O)N2CCN(c3cccc(Cl)c3)CC2)n1	nt	11.2%	-6.8%
CN1CCN(c2ncc3ncc(=O)n(CCC#N)c3n2)CC1	nt	-18.2%	-6.6%
N#Cc1nc(N2CCOCC2)nc(N2CCOCC2)n1	-9.7%	1.26µM*	1.12µM*	Papain inh=1.26µM*
Cc1ccccc1-n1c(=O)cc(NCc2ccc3c(c2)OCO3)[nH]c1=O	?	-7.8%	4.2%	NS1 inh valid=10.0
CCN(CCO)c1nc(SC)nc2c1sc1nc(-c3ccco3)c3c(c12)CCC3	?	6.31µM*	8.91µM*	Papain inh=12.6µM*;NS1 inh valid=-1.5
CN(CC(=O)NC1CCCCC1)S(=O)(=O)c1ccc(Cl)cc1	?	-1.4%	-1.6%	NS1 inh valid=-1.8
CN(c1ccccc1)c1nc(C#N)nc(N2CCOCC2)n1	nt	nt	nt	Papain inh=1.26µM*
O=C(CSc1n[nH]c(-c2ccc(F)cc2)n1)NCc1ccccc1Cl	nt	-6.3%	-6.2%
CC1(C)OC[C@@H]2O[C@H](n3cnc4c(N)nc(Cl)nc43)[C@@H](OS(C)(=O)=O)[C@@H]2O1	-7.6%	5.6%	5.5%
SMILES	NS1 inh	Cruzain noTriton	Cruzain Triton	others
COc1cccc(C(=O)Nc2cccc(C(=O)OCc3cc(=O)n4c5c(sc4n3)CCCC5)c2)c1	nt	-0.2%	1.6%
CC1=CC(=O)OC1Cc1ccc2ccccc2n1 (configuration not stated)	nt	-6.5%	4.0%
CCNc1nc(C#N)nc(N2CCOCC2)n1	nt	nt	nt	Papain inh=3.16µM*
CC1(C)Cc2c(C#N)c(N3CCN(C(=O)c4ccccc4)CC3)nc(-c3ccco3)c2CS1	8.91µM*	25.1µM*	28.2µM*	Papain inh=7.94µM*;NS1 inh valid=-35.0
CCN(CC)C(=O)CSc1nc2ccccc2c(=O)n1Cc1ccco1	nt	-3.9%	4.0%
C#C[C@]1(O)CC[C@H]2[C@@H]3CCC4=CC(=O)CC[C@]4(C)[C@H]3CC[C@@]21C	0.9%	-13.0%	0.1%
CCCC[C@H](CC)CN1CN(C[C@@H](CC)CCCC)CC(C)(N)C1	nt	7.1%	0.6%
N#CCOc1nc(N2CCOCC2)nc(N2CCOCC2)n1	2.1%	5.5%	-0.9%
CCCn1c(C(C)Nc2nc(-c3ccc(C)cc3)cs2)nc2cc(Cl)c(Cl)cc21 (configuration not stated)	16.8%	nt	nt
CCN(CC)CCCN=Cc1c(O)n(CCc2ccc(F)cc2)c(=O)[nH]c1=O	?	-14.9%	-12.4%	NS1 inh valid=-10.2
N#CC(C#N)=NNc1cccc(Cl)c1	nt	12.6µM*	11.2µM*	Papain inh=28.2µM*
CCOC(=O)N1CCN(S(=O)(=O)c2ccc(C(=O)NNc3nc4ccc(Cl)cc4s3)cc2)CC1	7.94µM*	-22.0%	-2.7%	NS1 inh valid=-16.2
CCOC(=O)C1CCN(S(=O)(=O)c2cc(-c3onc(C)c3C)ccc2C)CC1	nt	?	-4.5%
